The panel holds about 83,000 compounds, 20% with a hit somewhere; the sample as a whole holds those more often.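 Treatment: one concentration, 48 hours, 96-well format. Scoring: percent growth, with anything below 10 considered active.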 Values without a mark were called inactive. Active and inactive are the calls of the source.
Each compound was assayed on SNB-75 CNS (assay: NCI-60 one-dose screen, 48 h (100 = growth as untreated, 0 = no growth, -100 = all killed)). Conditions: 10 µM unless noted.
Description: Growth inhibition of the SNB-75 human tumor cell line is measured as a screen for anti-cancer activity. Cells are grown in 96 well plates and exposed to the test compound for 48 hours. Compounds are tested at a single concentration, which is 10^-5 M for most compounds. The reported endpoint is percent growth (GI% or GIPRCNT), where numbers from 0 - 100% represent growth inhibition, and numbers from -100% - 0 represent cell death. For example, a value of 40 represents 60% growth inhibition. A value of 0 means no net growth occurred over the course of the experiment. A value of -40 indicates 40% of cells at the beginning of the experiment died by the end of the experiment. A value of -100 means all cells are dead at the end of the experiment.
NCI-60 Human Tumor Cell Lines Screen was performed using the standard one-dose NCI protocol, which is described in more detail at https://dtp.cancer.gov/discovery_development/nci-60/default.htm.
Compounds with GIPRCNT values below 10 were considered active. Activity score was based on GIPRCNT using the following formula: […]
Score is 0 for GIPRCNT values of 100 or above, 50 for GIPRCNT values of 0, and 100 for GIPRCNT values of -100.

Row | Structure (SMILES) | growth
1 | O=C(NC(=S)Nc1ccc(-c2nc3ccccc3[nH]2)cc1)c1ccc2ccccc2c1 | -62.4% (active)
2 | COc1cc2c(c(OC)c1OC)C(=O)/C(=C/c1cc(C)c(O)c(C)c1)S2 | 4.46% (active)
3 | CCNCCNc1cc(C2CCCC2)c(C#N)c2nc3ccccc3n12 | -33.3% (active)
4 | Cc1[nH]c(-c2nc3ccccc3[nH]2)c(C)c1C(=O)N1CCc2sccc2C1 | 78.6%
5 | CCOc1ccc(-c2nc3ccc(-c4nc5ccc(N6CCN(C)CC6)cc5[nH]4)cc3[nH]2)cc1OCC | 6.64% (active)
6 | CN(C)c1ccc(-c2cc(-c3ccc(Nc4nc(Nc5ccccc5)nc(Nc5ccc(Cl)cc5)n4)cc3)nc(N)n2)cc1 | 48.2%
7 | Cc1ccc(NSc2ccccc2[N+](=O)[O-])cc1 | 10.1%
8 | Cc1nc2ccccc2c(/C=C/c2ccc(Cl)cc2)c1C(=O)/C=C/c1ccc(Cl)cc1 | 81.5%
9 | CC(C)n1nc(C#Cc2cccc3cc(-c4cccc(C(F)(F)F)c4)ncc23)c2c(N)ncnc21 | -4.27% (active)
10 | Cc1cc(N(CCCNc2ccnc3cc(Cl)ccc23)Cc2ccccn2)nc(N2CCOCC2)n1 | 69.2%
11 | CCN1CCN(c2ccc(Nc3cc(-c4cccnc4Nc4c(Cl)c(OC)cc(OC)c4Cl)ncn3)cc2)CC1 | 42.8%
12 | Fc1ccc(Nc2ccc3cc(OCCCN4CCOCC4)ccc3n2)cc1F | 48.6%
13 | CN(C)CCOC(=O)Nc1ccc(Cl)cc1 | 96.3%
14 | Cn1cc(Nc2nccc(-c3ccc(N4CCCC4)c(C#N)c3)n2)cn1 | 24.5%
15 | CC(C)(C)CC(C)(C)Nc1c(-c2ccc(-c3ccccc3)cc2)nc2cnccn12 | 88.7%
16 | C=C1C(=O)O[C@H]2[C@H]1CC/C(Cn1cc(CNCCc3c[nH]c4ccc(Cl)cc34)nn1)=C\CC[C@@]1(C)O[C@@H]21 | 69.6%
17 | O=C(c1ccccc1)c1ccc(N2C(=O)C3C4c5ccccc5C(/C=C/C(=O)c5ccccn5)(c5ccccc54)C3C2=O)cc1 (stereo not given) | 46.7%
18 | Cn1ncc2c(Nc3ccc(Br)cc3)nc(Nc3ccc(Br)cc3)nc21 | 66.9%
19 | N=c1ccn2c(n1)OC1C(O)C(CO)OC12 (stereo not given) | 11.4%
20 | O=[N+]([O-])c1ccccc1C(O)Cc1ccc2ccccc2n1 (stereo not given) | 85.8%

Row | Structure (SMILES) | growth
21 | O=c1[nH]c(NCc2nnnn2-c2ccc(Br)cc2)nc2sc3c(c12)CCCC3 | 93.2%
22 | COc1ccc(OC)c(/C=C2\COc3ccc(O)cc3C2=O)c1 | 116%
23 | Cl.[Pt].[c-]1ccccc1-c1ccccn1.c1ccc(P(c2ccccc2)C([PH+](c2ccccc2)c2ccccc2)[PH+](c2ccccc2)c2ccccc2)cc1 | 7.24% (active)
24 | C=C1c2c(C)nn(-c3ccc(S(N)(=O)=O)cc3)c2N(C)C23CC1C1(C)c4c(C)nn(-c5ccc(S(N)(=O)=O)cc5)c4N(C)C(C)(CC12)C3 (stereo not given) | 76%
25 | CCNCCNc1cc(-c2ccc(C#N)cc2)c(C#N)c2nc3ccccc3n12 | -20.4% (active)
26 | NS(=O)(=O)Oc1ccc(-c2sc3cc(O)ccc3c2C(=O)c2ccc(OCCN3CCCCC3)cc2)cc1 | 39.6%
27 | CN(C)CCCCNc1ccc(NCCCCN(C)C)c2c1C(=O)c1c(O)ccc(O)c1C2=O | 79.5%
28 | Cc1cc(N2CCCCC2)nc(N(CCNc2ccnc3cc(Cl)ccc23)Cc2ccccn2)n1 | 80.3%
29 | O=C(NCCOCCOCCOCCNC(=O)c1cc2c(o1)C(=O)c1ccccc1C2=O)NC12CC3CC(CC(C3)C1)C2 | -99.6% (active)
30 | COC(=O)CNC(=O)C(=O)c1c(O)c(O)c(C(C)C)c2cc(C)c(-c3c(C)cc4c(C(C)C)c(O)c(O)c(C(=O)C(=O)NCC(=O)OC)c4c3O)c(O)c12 | 57.5%
31 | O=C(O)CC1Sc2ccccc2NC1=O (stereo not given) | 94%
32 | Cc1cccc(-c2cc(O)c(C(=O)N3CCOCC3)s2)c1 | 33.5%
33 | COc1ccc(C2CC(c3ccccc3)=NN2c2nc(C)c(C(C)=O)s2)cc1 (stereo not given) | 90.2%
34 | c1ccc([P+](CCCc2n(Cc3ccc4ccccc4c3)c3ccccc3[n+]2Cc2ccc3ccccc3c2)(c2ccccc2)c2ccccc2)cc1 | 91%
35 | CN1CCN(C(=O)[C@]23CCC(C)(C)C[C@@H]2C2=CC[C@@H]4[C@@]5(C)Cc6c([nH]c7ccccc67)C(C)(C)[C@@H]5CC[C@@]4(C)[C@]2(C)CC3)CC1 | 56.6%
36 | C=C(C)[C@@H]1CC[C@@]2(C(=O)O)CC[C@]3(C)C(CCC4[C@@]5(C)CCC(OS(=O)(=O)c6ccccc6)C(C)(C)C5CC[C@]43C)C12 (stereo not given in full) | 86.1%
37 | COC(=O)c1ccc2oc(NC(=O)c3ccc(N4CCOCC4)c([N+](=O)[O-])c3)nc2c1 | 79.7%
38 | N=C(N)c1ccc(-c2ccc(/C=C/c3ccccc3)s2)cc1 | 24.3%
39 | COc1ccc(/C(C)=C(\c2ccc(Cl)cc2)c2ccc(OCCN(C)C)cc2)cc1F | 75.4%
40 | CCOC(=O)c1ccc(NC(=O)CCCN(CC)CC)cc1 | 106%
